The source of these data is PMC10156912.

One test addresses PHD finger protein 12 (UniProt Q96QT6). As to the kind of experiment: other; cross-linking mass spectrometry; other.
Another test has as its target Histone deacetylase 2 (UniProt Q92769). Put plainly: cross-link between two proteins; cross-linking mass spectrometry.

Chain of PHD finger protein 12 (Q96QT6 whole entry): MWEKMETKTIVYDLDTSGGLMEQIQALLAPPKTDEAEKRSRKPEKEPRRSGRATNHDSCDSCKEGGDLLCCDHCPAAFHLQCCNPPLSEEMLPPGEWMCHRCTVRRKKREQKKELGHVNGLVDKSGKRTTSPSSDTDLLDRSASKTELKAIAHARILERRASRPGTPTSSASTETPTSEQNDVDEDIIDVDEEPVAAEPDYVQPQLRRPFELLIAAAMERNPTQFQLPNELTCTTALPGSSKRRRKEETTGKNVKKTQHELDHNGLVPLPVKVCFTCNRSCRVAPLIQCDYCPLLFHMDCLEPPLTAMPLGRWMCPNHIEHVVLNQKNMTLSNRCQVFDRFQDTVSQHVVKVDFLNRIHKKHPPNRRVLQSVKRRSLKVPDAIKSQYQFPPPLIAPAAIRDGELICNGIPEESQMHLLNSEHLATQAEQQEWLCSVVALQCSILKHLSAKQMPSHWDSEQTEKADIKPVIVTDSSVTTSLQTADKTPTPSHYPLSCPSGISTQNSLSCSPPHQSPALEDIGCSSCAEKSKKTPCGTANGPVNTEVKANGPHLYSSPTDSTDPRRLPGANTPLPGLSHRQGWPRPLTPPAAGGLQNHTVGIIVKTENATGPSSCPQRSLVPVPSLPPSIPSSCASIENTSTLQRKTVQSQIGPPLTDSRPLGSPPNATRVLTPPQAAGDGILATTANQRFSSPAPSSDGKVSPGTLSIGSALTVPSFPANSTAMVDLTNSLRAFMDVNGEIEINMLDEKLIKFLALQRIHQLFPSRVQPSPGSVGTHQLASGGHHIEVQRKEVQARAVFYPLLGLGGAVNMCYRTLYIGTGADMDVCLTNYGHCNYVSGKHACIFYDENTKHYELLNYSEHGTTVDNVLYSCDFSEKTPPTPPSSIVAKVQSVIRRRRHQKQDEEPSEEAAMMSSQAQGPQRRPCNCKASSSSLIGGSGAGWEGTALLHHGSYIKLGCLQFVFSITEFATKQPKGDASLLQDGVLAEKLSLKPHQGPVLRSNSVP
Chain of Histone deacetylase 2 (Q92769 whole entry): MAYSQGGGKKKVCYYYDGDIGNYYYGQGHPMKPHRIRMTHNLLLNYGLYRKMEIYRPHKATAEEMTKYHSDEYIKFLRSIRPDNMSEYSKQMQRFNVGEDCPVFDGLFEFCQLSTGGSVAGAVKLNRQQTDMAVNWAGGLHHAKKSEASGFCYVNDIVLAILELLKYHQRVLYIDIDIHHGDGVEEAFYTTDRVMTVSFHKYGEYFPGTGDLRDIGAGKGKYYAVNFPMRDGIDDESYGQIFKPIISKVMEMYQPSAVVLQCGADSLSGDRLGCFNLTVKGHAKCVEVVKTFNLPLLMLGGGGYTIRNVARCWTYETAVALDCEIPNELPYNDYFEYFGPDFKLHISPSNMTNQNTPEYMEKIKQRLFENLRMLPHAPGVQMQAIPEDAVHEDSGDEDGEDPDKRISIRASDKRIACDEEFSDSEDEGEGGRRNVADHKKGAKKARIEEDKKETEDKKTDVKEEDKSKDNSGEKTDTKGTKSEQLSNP

With “Paired amphipathic helix protein Sin3b, O75182”, the “listed as a hit” value with PHD finger protein 12 and in the test with Histone deacetylase 2 was “yes” throughout.
